From PubChem BioAssay (Tox21)
Records with an inconclusive call do not appear. A call without a number means that no potency is given here. Activity calls are given as the source filed them. Unless noted, the call rests on the fitted dose curve.

Experiments:
[1] = Nuclear factor erythroid 2-related factor 2/antioxidant responsive element (Nrf2/ARE) small molecule agonists: qHTS cell viability counter screen in human keratinocytes (AID 1919968; active means well fitted curve in the direction sought with a large enough effect in the repeat runs; an effect the other way counts as inactive or inconclusive; further: nearly all actives have a fitted effect of over 55% in size)
Summary of the method: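 Cytotoxicity was multiplexed with the Nrf2/ARE luciferase assay in the same wells. Stably transfected HaCaT keratinocytes were treated with test compounds for 23 h at 37 C. Cell viability was then measured by CellTiter-Fluor fluorescence.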

[2] = Nuclear factor erythroid 2-related factor 2/antioxidant responsive element (Nrf2/ARE) small molecule agonists: luciferase reporter gene qHTS assay in human keratinocytes (AID 1919969); further: nearly all actives have a fitted effect of over 35% in size
[3] = molecular target: Gonadotropin-releasing hormone receptor (Homo sapiens) (UniProt P30968); assay: Human gonadotropin-releasing hormone receptor (GnRHR) small molecule agonists, calcium flux assay in GnRHR-HEK293 cells (AID 1920063); further: nearly all actives have a fitted effect of over 35% in size
Summary of the method: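 Agonist activity was measured as intracellular calcium flux in HEK293 cells engineered to stably express human GnRHR. After dye loading for 1 hour at 37 C, compounds in DMSO were added and fluorescence was followed for 3 minutes.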

[4] = molecular target: KiSS-1 receptor (Homo sapiens) (UniProt Q969F8); assay: Human kisspeptin (KISS1R) small molecule agonists, calcium flux assay in KISS1R-HEK293 cells (AID 1920064; active means well fitted curve in the direction sought with a large enough effect in the repeat runs; an effect the other way counts as inactive or inconclusive)
Summary of the method: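 Agonist activity is monitored as intracellular calcium rise in engineered HEK293 cells carrying human KISS1R. Cells are dye-loaded for 1 h at 37 C before compound addition, and fluorescence is recorded for 3 min.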

[5] = G protein-coupled receptor (GPCR) small molecule agonists, calcium flux assay: HEK293 wild type cell line counter screen (AID 1920065)
Summary of the method: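 Seed cells, incubate 18 h (37 C, 5% CO2); add calcium dye, 1 h at 37 C; pin-transfer compounds, ATP control or DMSO; read fluorescence 480/540 nm each second for 3 min.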

[6] = p53 small molecule agonists, cell-based qHTS assay with human liver microsomes (AID 1963577)
Summary of the method: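 Cells carrying a p53-responsive bla reporter were rested 5 h (37 C, 5% CO2) before compound transfer. Human liver microsomes plus NADPH, 0.5 mg/mL final apiece, supplied metabolism during the 16 h 37 C exposure.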

[7] = p53 small molecule agonists, cell-based qHTS assay with rat liver microsomes (AID 1963578)
Summary of the method: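 Fluorescence from a beta-lactamase reporter under a p53 response element was measured after cells had been incubated 16 h at 37 C with test compound and rat liver microsomes plus NADPH (0.5 mg/mL final each).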

[8] = p53 small molecule agonists, cell-based qHTS assay with human liver microsomes: qHTS cell viability counter screen (AID 1963579); further: nearly all actives have a fitted effect of over 45% in size; further: potency means the concentration at half of the fitted maximal effect
Summary of the method: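 Seed p53RE-bla cells at 4,000 per well; incubate 5 h at 37 C; add compound, human liver microsomes and NADPH; incubate 16 h at 37 C; add CellTiter-Glo; after 30 min at room temperature, read luminescence.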

[9] = p53 small molecule agonists, cell-based qHTS assay with rat liver microsomes: qHTS cell viability counter screen (AID 1963580); further: nearly all actives have a fitted effect of over 45% in size
Summary of the method: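 Rat liver microsome (0.5 mg/mL final) and NADPH (0.5 mg/mL final) co-incubation with compounds for 16 h at 37 C on HCT-116 p53RE-bla cells; cytotoxicity taken from intracellular ATP luminescence.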

[10] = p53 small molecule agonists, cell-based qHTS assay: qHTS cell viability counter screen (AID 1963581); further: nearly all actives have a fitted effect of over 45% in size
Summary of the method: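 Viability was counter-screened in parallel with the p53 agonist reporter by measuring intracellular ATP luminescence in the same HCT-116 p53RE-bla wells after 16 h compound treatment at 37 C.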

[11] = p53 small molecule agonists, cell-based qHTS assay (AID 1963582; active means well fitted activation curve with a large enough effect in the signal ratio in the repeat runs, not every such curve was filed as active; the % refers to the signal ratio)
Summary of the method: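 Cells carrying a p53-responsive bla reporter are treated with test compounds for 16 h at 37 C; beta-lactamase activity is then detected with LiveBLAzer B/G FRET substrate after 2 h at room temperature.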

[12] = molecular target: 5-hydroxytryptamine receptor 2A (Homo sapiens) (UniProt P28223); assay: 5-hydroxytryptamine receptor 2A (HTR2A) small molecule agonists, cell-based qHTS assay (AID 1963587); further: nearly all actives have a fitted effect of over 30% in size
Summary of the method: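 Kinetic calcium-flux fluorescence (2 min, 1 sec intervals) after compound addition in agonist mode. HTR2A-CHO cells were cultured 18 h, then dye-loaded 1 h at 37 C.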

[13] = molecular target: Muscarinic acetylcholine receptor M1 (Homo sapiens) (UniProt P11229); assay: Cholinergic receptor muscarinic 1 (CHRM1) small molecule agonists, cell-based qHTS assay (AID 1963589); further: nearly all actives have a fitted effect of over 35% in size
Summary of the method: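 Cells were plated and incubated 18 h at 37 C/5% CO2, loaded with calcium dye for 1 h at 37 C, then treated with compounds in DMSO. Fluorescence was recorded kinetically at 1 sec intervals.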

[14] = cAMP Responsive Elements (CRE) small molecule agonists, cell-based qHTS assay (AID 1963590)
Summary of the method: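 Cells carrying a CRE-driven beta-lactamase reporter (HEK 293T) are seeded, incubated overnight (18 h), and treated with test compounds for 3 h at 37 C; reporter activity is then detected with a FRET substrate after 2 h at room temperature.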

[15] = cAMP Responsive Elements (CRE) small molecule antagonists, cell-based qHTS assay (AID 1963591; active means well fitted inhibition curve with a large enough effect in the signal ratio in the repeat runs, not every such curve was filed as active; the % refers to the signal ratio)
Summary of the method: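 Cells (CRE-bla HEK 293T, DMEM with 10% dialyzed FBS and 25 mM HEPES) are seeded and incubated 18 h. Compounds are added with NKH477 agonist at 0.25 uM final for 3 h, then FRET substrate for 2 h.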

[16] = molecular target: Beta-2 adrenergic receptor (Homo sapiens) (UniProt P07550); assay: Adrenergic beta2 receptor (ADRB2) small molecule antagonists, cell-based qHTS assay (AID 1963592); further: series mostly up to about 92 µM; nearly all actives have a fitted effect of over 50% in size
Summary of the method: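 Assay format: CHO-ADRB2 cells, 18-20hr seeding at 37C/5% CO2, then compound plus 1nM isoproterenol agonist mix for 0.5hr RT. Homogeneous time-resolved fluorescence cAMP detection after 1hr, expressed as 665/615 nm ratio.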

[17] = molecular target: Beta-2 adrenergic receptor (Homo sapiens) (UniProt P07550); assay: Adrenergic beta2 receptor (ADRB2) small molecule agonists, cell-based qHTS assay (AID 1963593);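 further: CHO cells stably overexpressing human ADRB2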
Summary of the method: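 CHO cells stably over-expressing ADRB2 were plated overnight at 37C, then dosed with compounds plus a stimulation mix containing 100uM IBMX and 25uM Ro-20-1724 for 0.5hr at room temperature. cAMP was measured by HTRF competition, 1hr.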

[18] = molecular target: D(2) dopamine receptor (Homo sapiens) (UniProt P14416); assay: Dopamine D2 receptor (DRD2) small molecule agonists, cell-based qHTS assay (AID 1963594); further: nearly all actives have a fitted effect of over 35% in size
Summary of the method: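 cAMP accumulation in DRD2-HEK293 cells measured by HTRF after 1 h detection; compounds added 10 min before NKH477 (200nM […]) forskolin-analogue stimulation, 30 min at room temperature, with Ro20-1724 present at 0.1 mM final.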

[19] = molecular target: Muscarinic acetylcholine receptor M1 (Homo sapiens) (UniProt P11229); assay: Cholinergic receptor muscarinic 1 (CHRM1) small molecule antagonists, cell-based qHTS assay (AID 1963588); further: nearly all actives have a fitted effect of over 40% in size
Summary of the method: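 Compounds were tested at 15 concentrations in three independent runs. Dye-loaded CHRM1-CHO cells were exposed 5 min at room temperature before stimulation by acetylcholine added at 50nM. Intracellular calcium was read kinetically on FDSS for 3 min.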

[20] = molecular target: D(2) dopamine receptor (Homo sapiens) (UniProt P14416); assay: Dopamine D2 receptor (DRD2) small molecule antagonists, cell-based qHTS assay (AID 1963595; active means well fitted inhibition curve with a large enough effect in the signal ratio in the repeat runs, with a control signal flat; the % refers to the signal ratio)
Summary of the method: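 Stable D2 receptor HEK293 line, 24 h after seeding. Compound preincubated 10 min, then quinpirole (12 nM) with forskolin analogue NKH477 (200 nM), 30 min, room temperature. Detection by time-resolved FRET of cAMP.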

5-hydroxytryptamine receptor 2A (Homo sapiens), sequence (P28223 whole entry, looked up): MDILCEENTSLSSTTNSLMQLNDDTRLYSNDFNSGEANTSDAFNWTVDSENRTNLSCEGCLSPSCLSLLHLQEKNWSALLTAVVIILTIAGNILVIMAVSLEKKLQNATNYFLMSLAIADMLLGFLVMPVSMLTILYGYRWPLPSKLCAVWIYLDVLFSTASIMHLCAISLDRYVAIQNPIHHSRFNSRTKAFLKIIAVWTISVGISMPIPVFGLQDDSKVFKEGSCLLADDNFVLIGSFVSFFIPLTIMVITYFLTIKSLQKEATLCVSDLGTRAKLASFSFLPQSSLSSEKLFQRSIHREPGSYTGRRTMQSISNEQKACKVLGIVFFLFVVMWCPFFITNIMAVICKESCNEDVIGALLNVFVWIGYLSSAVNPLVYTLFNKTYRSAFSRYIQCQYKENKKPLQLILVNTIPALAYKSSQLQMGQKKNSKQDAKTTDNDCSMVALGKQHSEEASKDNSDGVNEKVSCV
D(2) dopamine receptor (Homo sapiens), sequence (P14416 whole entry, looked up): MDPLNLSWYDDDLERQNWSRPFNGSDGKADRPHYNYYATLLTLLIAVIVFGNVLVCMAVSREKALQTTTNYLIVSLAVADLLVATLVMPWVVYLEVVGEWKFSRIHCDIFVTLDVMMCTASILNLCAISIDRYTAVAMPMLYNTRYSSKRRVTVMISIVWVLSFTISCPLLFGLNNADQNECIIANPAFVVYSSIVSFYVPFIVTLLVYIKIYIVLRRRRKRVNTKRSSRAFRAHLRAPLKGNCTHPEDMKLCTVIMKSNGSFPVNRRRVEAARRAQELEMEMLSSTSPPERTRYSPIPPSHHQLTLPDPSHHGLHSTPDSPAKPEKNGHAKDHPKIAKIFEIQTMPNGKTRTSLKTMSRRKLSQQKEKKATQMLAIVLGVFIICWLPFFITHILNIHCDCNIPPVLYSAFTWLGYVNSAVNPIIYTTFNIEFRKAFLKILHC
Muscarinic acetylcholine receptor M1 (Homo sapiens), sequence (P11229 whole entry, looked up): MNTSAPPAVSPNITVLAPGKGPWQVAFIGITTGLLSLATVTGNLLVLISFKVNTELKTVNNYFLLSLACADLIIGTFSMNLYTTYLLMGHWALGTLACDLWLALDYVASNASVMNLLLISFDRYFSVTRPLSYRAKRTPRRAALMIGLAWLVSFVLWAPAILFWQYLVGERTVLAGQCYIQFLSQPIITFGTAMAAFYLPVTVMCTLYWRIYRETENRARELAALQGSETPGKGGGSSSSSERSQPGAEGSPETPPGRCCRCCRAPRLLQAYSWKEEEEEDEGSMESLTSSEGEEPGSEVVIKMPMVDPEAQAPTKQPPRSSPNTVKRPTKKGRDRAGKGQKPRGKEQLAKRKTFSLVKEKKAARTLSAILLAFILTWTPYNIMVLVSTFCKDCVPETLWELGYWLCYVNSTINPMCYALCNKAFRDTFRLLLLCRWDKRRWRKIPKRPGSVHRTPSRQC
Gonadotropin-releasing hormone receptor (Homo sapiens), sequence (P30968 whole entry, looked up): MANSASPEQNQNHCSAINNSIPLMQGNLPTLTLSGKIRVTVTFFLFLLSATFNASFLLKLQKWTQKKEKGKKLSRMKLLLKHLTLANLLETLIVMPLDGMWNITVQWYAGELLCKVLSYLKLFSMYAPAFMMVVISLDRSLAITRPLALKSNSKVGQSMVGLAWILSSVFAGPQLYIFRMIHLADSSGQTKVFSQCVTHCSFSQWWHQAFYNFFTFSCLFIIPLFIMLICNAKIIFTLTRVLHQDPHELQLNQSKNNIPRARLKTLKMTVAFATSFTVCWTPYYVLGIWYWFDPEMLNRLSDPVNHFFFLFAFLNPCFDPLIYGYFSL
KiSS-1 receptor (Homo sapiens), sequence (Q969F8 whole entry, looked up): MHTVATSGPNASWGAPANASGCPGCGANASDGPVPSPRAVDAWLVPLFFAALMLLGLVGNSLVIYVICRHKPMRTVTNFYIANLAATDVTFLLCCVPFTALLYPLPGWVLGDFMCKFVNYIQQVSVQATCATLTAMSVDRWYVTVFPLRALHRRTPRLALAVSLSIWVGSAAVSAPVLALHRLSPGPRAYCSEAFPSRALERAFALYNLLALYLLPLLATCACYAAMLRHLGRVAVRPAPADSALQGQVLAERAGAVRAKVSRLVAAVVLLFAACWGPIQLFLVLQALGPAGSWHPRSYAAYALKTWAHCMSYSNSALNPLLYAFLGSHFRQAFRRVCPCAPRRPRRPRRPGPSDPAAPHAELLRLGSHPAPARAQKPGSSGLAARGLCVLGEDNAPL
Beta-2 adrenergic receptor (Homo sapiens), sequence (P07550 whole entry, looked up): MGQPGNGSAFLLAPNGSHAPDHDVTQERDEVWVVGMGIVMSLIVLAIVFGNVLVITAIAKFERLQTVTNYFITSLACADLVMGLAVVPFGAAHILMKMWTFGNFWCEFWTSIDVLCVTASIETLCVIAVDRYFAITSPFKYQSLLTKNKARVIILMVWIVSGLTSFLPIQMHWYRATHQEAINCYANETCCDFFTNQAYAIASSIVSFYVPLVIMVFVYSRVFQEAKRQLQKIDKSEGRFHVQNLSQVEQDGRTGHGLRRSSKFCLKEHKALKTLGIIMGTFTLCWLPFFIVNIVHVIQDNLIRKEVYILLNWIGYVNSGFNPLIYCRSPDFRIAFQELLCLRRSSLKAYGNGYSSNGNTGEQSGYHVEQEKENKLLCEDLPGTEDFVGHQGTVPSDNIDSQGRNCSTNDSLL

| SMILES | Potency [1] | Potency [2] | Potency [3] | Potency [4] | Potency [5] | Potency [6] | Potency [7] | Potency [8] | Potency [9] | Potency [10] | Potency [11] | Potency [12] | Potency [13] | Potency [14] | Potency [15] | Potency [16] | Potency [17] | Potency [18] | Potency [19] | Potency [20] |
| --- | --- | --- | --- | --- | --- | --- | --- | --- | --- | --- | --- | --- | --- | --- | --- | --- | --- | --- | --- | --- |
| COc1cc(C(=O)NCc2ccc(OCCN(C)C)cc2)cc(OC)c1OC | inactive | inactive | inactive | inactive | inactive | inactive | inactive | inactive | inactive | inactive | inactive | inactive | inactive | inactive | inactive | inactive | inactive | inactive |  |  |
| O=C(CCNNC(=O)c1ccncc1)NCc1ccccc1 | inactive | inactive | inactive | inactive | inactive | inactive | inactive | inactive | inactive | inactive | inactive | inactive |  | inactive | inactive | inactive |  | inactive | inactive |  |
| [Cl][Dy]([Cl])[Cl] | inactive | inactive | inactive | inactive | inactive | inactive | inactive | inactive | inactive | inactive | inactive | inactive | inactive |  | inactive | inactive | inactive | inactive |  |  |
| C=CCOC(=O)CCCCCC | inactive | inactive | inactive | inactive | inactive | inactive | inactive | inactive | inactive | inactive | inactive | inactive | inactive | inactive | inactive | inactive | inactive | inactive |  | inactive |
| OCC(O)CN1CCN(c2ccccc2)CC1 (stereo not drawn) | inactive | inactive | inactive | inactive | inactive | inactive | inactive | inactive | inactive | inactive | inactive | inactive |  |  | inactive | inactive | inactive |  | inactive | inactive |
| C1COC1 | inactive | inactive | inactive | inactive | inactive | inactive | inactive | inactive | inactive | inactive | inactive | inactive | inactive | inactive | inactive | inactive | inactive | inactive |  | inactive |
| CCCCCCCCCCC | inactive | inactive | inactive | inactive | inactive | inactive | inactive | inactive | inactive | inactive | inactive | inactive | inactive | inactive | inactive |  |  | inactive |  |  |
| CCCCC(CC)CCC(CC(C)C)OS(=O)(=O)O (stereo not drawn) | inactive | inactive | inactive | inactive | inactive | inactive | inactive | inactive | inactive | inactive | inactive | inactive | inactive | inactive | inactive | inactive | inactive | inactive |  | inactive |
| O=C(O)CONC(=O)c1ccccc1 | inactive | inactive | inactive | inactive | inactive | inactive | inactive | inactive | inactive | inactive | inactive | inactive | inactive |  | inactive | inactive | inactive | inactive |  |  |
| O=Cc1ccc(F)cc1 | inactive | inactive | inactive | inactive | inactive | inactive | inactive | inactive | inactive | inactive | inactive | inactive | inactive | inactive | inactive | inactive | inactive | inactive |  | inactive |
| COC(=O)CC(C(C)=O)C(=O)OC (stereo not drawn) | inactive | inactive | inactive | inactive | inactive | inactive | inactive | inactive | inactive | inactive | inactive | inactive | inactive | inactive | inactive | inactive | inactive |  |  | inactive |
| CCCCCCCCCCCCCCO | inactive | inactive | inactive | inactive | inactive | inactive | inactive | inactive | inactive | inactive | inactive | inactive | inactive | inactive | inactive | inactive |  | inactive |  | inactive |
| COc1ccc(C)cc1 | inactive | inactive | inactive | inactive | inactive | inactive | inactive | inactive | inactive | inactive | inactive | inactive | inactive | inactive | inactive | inactive | inactive | inactive |  | inactive |
| CC12CC3CC(C)(C1)CC(N)(C3)C2 | inactive | inactive | inactive | inactive | inactive | inactive | inactive | inactive | inactive | inactive | inactive | inactive | inactive | inactive | inactive | inactive | inactive |  |  | inactive |
| NS(=O)(=O)c1cc2c(cc1Cl)NC(C1CC3C=CC1C3)NS2(=O)=O (stereo not drawn) | inactive | inactive | inactive | inactive | inactive | inactive | inactive | 3.97 µM (active) | inactive | inactive | inactive | inactive | inactive | inactive | inactive | inactive |  | inactive |  |  |
